From PubChem BioAssay (NCATS)
Where “and” joins values, the source holds several entries; their conditions need not be identical. Identical values can stand only once. Records with an inconclusive call do not appear. Values without a mark were called inactive. Calls follow the shape of the dose curve; as a rule, active = well fitted cell-killing curve with a large enough effect in the repeat runs; inconclusive = weak or mixed curves; inactive = flat fitted curve, though single readings scatter.

test: qHTS assay for small molecule agonists of the antioxidant response element (ARE) signaling pathway measured by Nrf2-dependant transcriptional activity - cell viability counter screen (AID 720653); settings: ARE-bla HepG2 viability, CellTiter-Glo ATP luminescence, 16 h; max response: stronger effect = lower value
Source text: National Center for Advancing Translational Sciences [NCATS] NIH Chemical Genomics Center [NCGC] U.S. Environmental Protection Agency [EPA] National Institutes of Environmental Health Sciences [NIEHS] National Toxicology Program [NTP] Assay Overview: Oxidative stress has been implicated in the pathogenesis of a variety of diseases ranging from cancer to neurodegeneration. The antioxidant response element (ARE) signaling pathway plays an important role in the amelioration of oxidative stress. The CellSensor ARE-bla HepG2 cell line (Invitrogen) can be used for analyzing the Nrf2/antioxidant response signaling pathway. Nrf2 (NF-E2-related factor 2) and Nrf1 are transcription factors that bind to AREs and activate these genes. The CellSensor ARE-bla HepG2 cell line contains a beta-lactamase reporter gene under control of the Antioxidant Response Element (ARE) stably integrated into HepG2 cells. The activation of the report gene under culture conditions can be detected by fluorescence intensity. The cytotoxicity of the compounds against the ARE-bla HepG2 cell line was quantified by measuring the intracellular ATP content.
Assay Protocol Summary: ARE-bla HepG2 cells were dispensed at 2,000 cells/5 ul/well in 1536-well black wall/clear bottom plates using a Multidrop Combi (ThermoFisher Scientific, Waltham, MA) dispenser. After the assay plates were incubated at 37C/5% CO2 for 5 hrs, 23 nL of compounds dissolved in DMSO, positive controls or DMSO only was transferred to the assay plate by a pintool work station (Kalypsys, San Diego, CA). The plates were incubated at 37C/5% CO2 for 16 hrs. After 1 uL of LiveBLAzer B/G FRET substrate was added using a Flying Reagent Dispenser (FRD) (Aurora Discovery, San Diego, CA), the assay plates were incubated at room temperature for 2 hrs. The fluorescence intensity was measured by an Envision (PerkinElmer, Shelton, CT) plate reader. Cell viability using CellTiter Glo viability assay (Promega, Madison, WI) was also measured by adding 4 ul/well of CellTiter-Glo reagent into the same assay plate using a FRD. After 30 min incubation at room temperature, the luminescence intensity in the plates was measured using a ViewLux (PerkinElmer) plate reader.
% is scaled to controls: 0 for no effect and ±100 for the full control effect.

Q: Which max response does the source give for `C=C(C)C1CC=C(C)C(O)C1` (stereo not given) here?
A: The max response was -2.07%.

Q: For `Clc1cc(Cl)c(Cl)c(Cl)c1Cl`, which max response is on record?
A: Its max response is -0.0319% and -1.01%.

Q: With `O=C(O)c1ccccc1C(c1ccc(O)cc1)c1ccc(O)cc1` as the compound, how does the max response read?
A: The max response was -7.19% and 7.52%.

Q: For `OCCNCCO`, which max response is on record?
A: The max response was 2.63% and -10.1%.

Q: With `C/C=C\c1ccc(OC)cc1` as the compound, how does the max response read?
A: Its max response is -0.534%.

Q: Which max response does the source give for `O=C1CCc2ccccc2O1` here?
A: Its max response is 2.06%.

Q: With `COc1cc(/C=C/c2ccccc2)oc(=O)c1` as the compound, how does the max response read?
A: Its max response is -6.81%.

Q: With `CCCCC(CC)CN` (stereo not given) as the compound, how does the max response read?
A: Its max response is -5.16% and -12.4%.

Q: For `CCCCCCCCOC(=O)c1cc(O)c(O)c(O)c1`, which max response is on record?
A: Its max response is -10.2%.

Q: Which max response does the source give for `c1ccc2c(c1)[nH]c1ccccc12` here?
A: Its max response is -11% and -21.8%.

Q: With `C=CC(=O)OCCOCCOCCOCCOC(=O)C=C` as the compound, how does the max response read?
A: The max response was -13%.

Q: For `Cc1ccc([N+](=O)[O-])cc1N`, which max response is on record?
A: Its max response is -2.84% and 7.73%.

Q: Which max response does the source give for `O=C(/C=C/c1ccc(O)c(O)c1)O[C@@H](C(=O)O)[C@@H](OC(=O)/C=C/c1ccc(O)c(O)c1)C(=O)O` here?
A: The max response was 27.4%.

Q: For `CC1=C2[C@H](/C=C(\C)C(=O)O)CC[C@@H](C)[C@H]2CC1`, which max response is on record?
A: The max response was -0.329%.

Q: With `Cc1cccc(O)c1` as the compound, how does the max response read?
A: Its max response is 2.52% and 7.45%.

Q: With `Clc1cc(Cl)c(Cl)cc1Cl` as the compound, how does the max response read?
A: The max response was 2.91% and 4.61%.

Q: With `CC12CCC(CC1=O)C2(C)C` (stereo not given) as the compound, how does the max response read?
A: The max response was -1.85% and 2.1%.

Q: Which max response does the source give for `O=C(O[C@@H]1Cc2c(O)cc(O)cc2O[C@@H]1c1cc(O)c(O)c(O)c1)c1cc(O)c(O)c(O)c1` here?
A: Its max response is -12.8%.

Q: Which max response does the source give for `Cc1c(N=C=O)cccc1N=C=O` here?
A: The max response was 0.551% and 0.668%.

Q: With `O=S(=O)(O)c1ccccc1` as the compound, how does the max response read?
A: The max response was 11%.

Q: With `CC(C)=CCCC(C)CCO` (stereo not given) as the compound, how does the max response read?
A: The max response was -2.24% and -1.77%.

Q: For `CN(C)C=O`, which max response is on record?
A: The max response was -6.03% and 8.83% and -4.93%.

Q: Which max response does the source give for `O=NO` here?
A: Its max response is -5.36% and 6.29%.

Q: With `CCCCCCCCCCCCCC(=O)O` as the compound, how does the max response read?
A: Its max response is 1.31% and -9.4%.

Q: With `COC(=O)c1ccc(C)cc1` as the compound, how does the max response read?
A: The max response was 2.73% and -0.323%.

Q: Which max response does the source give for `CC(=O)OC/C=C(\C)CCC=C(C)C` here?
A: The max response was -2.65% and 12.5%.

Q: For `c1ccccc1`, which max response is on record?
A: The max response was -0.292% [middle of 4 runs].

Q: Which max response does the source give for `Nc1ccc(Cl)cc1Cl` here?
A: The max response was -3.23% and 2.15%.

Q: With `CCCCCCCCCCCC(=O)O` as the compound, how does the max response read?
A: The max response was 8.32% and -0.379%.

Q: With `C[Si](C)(C)O[Si](C)(C)O[Si](C)(C)C` as the compound, how does the max response read?
A: Its max response is 4.82%.

Q: Which max response does the source give for `O=C(O)c1ccccc1` here?
A: The max response was 1.2%.

Q: For `O=C(O)c1ccc(O)cc1O`, which max response is on record?
A: Its max response is 4.94% and 4%.

Q: Which max response does the source give for `c1ccc2scnc2c1` here?
A: Its max response is -3.11%.

Q: With `CCC(C)c1ccccc1O` (stereo not given) as the compound, how does the max response read?
A: Its max response is 15.2% and -6.24% and -8.74%.

Q: With `Cc1ccc([N+](=O)[O-])c(C)c1` as the compound, how does the max response read?
A: The max response was -3.32% and -3.26%.

Q: For `COC(=O)CCCCC(=O)OC`, which max response is on record?
A: The max response was -2.58% and 2.67% and 6.18%.

Q: Which max response does the source give for `C=CC(=C)CCC=C(C)C` here?
A: Its max response is 6.84%.

Q: Which max response does the source give for `O=C(O)CC(C(=O)O)C(CC(=O)O)C(=O)O` (stereo not given) here?
A: The max response was -9.78% and -3.54%.

Q: Which max response does the source give for `CC1(C)S[C@@H]2[C@H](NC(=O)COc3ccccc3)C(=O)N2[C@H]1C(=O)O` here?
A: Its max response is -8.85%.

Q: For `c1ccc2c(c1)c1cccc3ccc4cccc2c4c31`, which max response is on record?
A: The max response was -0.0817% and -5.96%.
